Experimental data taken from PubChem BioAssay (NCI).
The panel holds about 79,000 compounds, 15% with a hit somewhere; the sample as a whole holds those more often. Active and inactive are the calls of the source. No stated cut-off is given here; in the data, active means growth inhibition above about 70%; inactive means the rest.

Columns and labels:
[1] = NCI Yeast Anticancer Drug Screen. Data for the wt2 strain (AID 169);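 further: 0% = growth of vehicle-treated yeast cultures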; settings: S. cerevisiae wt2 strain growth inhibition, stronger effect = higher value
Method in brief: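 Treated yeast vs. vehicle-treated yeast: growth inhibition determined.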

[2] = NCI Yeast Anticancer Drug Screen. Data for the mlh1 strain (AID 171);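 further: 0% = growth of vehicle-treated control cultures of the same strain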; settings: S. cerevisiae mlh1 strain growth inhibition, stronger effect = higher value
Method in brief: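 A yeast strain with a defined genetic lesion serves as the test organism. Cultures receive compound or vehicle, and growth is measured.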

[3] = NCI Yeast Anticancer Drug Screen. Data for the sgs1 strain (AID 173);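 further: 0% = growth of vehicle-only control cultures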; settings: S. cerevisiae sgs1 mutant, stronger effect = higher value
Method in brief: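 A genetically defined yeast mutant is incubated with the test compound, and its growth is compared to that of the same strain given vehicle.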

[4] = NCI Yeast Anticancer Drug Screen. Data for the mlh1 rad18 strain (AID 175); settings: S. cerevisiae mlh1 rad18 strain growth inhibition, stronger effect = higher value
Method in brief: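 Steps: expose repair-defective yeast to compound; measure growth; express inhibition against vehicle-treated controls.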

[5] = NCI Yeast Anticancer Drug Screen. Data for the rad18 strain (AID 177); settings: S. cerevisiae rad18 mutant growth inhibition, stronger effect = higher value
Method in brief: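 Measured value is growth inhibition of a yeast strain bearing a DNA repair alteration, referenced to vehicle-treated cells.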

[6] = NCI Yeast Anticancer Drug Screen. Data for the rad52 strain (AID 147);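 further: 0% = growth of vehicle-treated control cultures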; settings: S. cerevisiae rad52 mutant growth inhibition, stronger effect = higher value
Method in brief: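 Here a repair-compromised yeast strain receives each compound; its growth is then quantified and normalised to vehicle-only controls.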

[7] = NCI Yeast Anticancer Drug Screen. Data for the wt1 strain (AID 149);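 further: 0% = growth of vehicle-treated wt1 cultures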; settings: S. cerevisiae wt1 strain (SPY 50644) growth inhibition, stronger effect = higher value
Method in brief: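 Using yeast strain wt1, compound-induced growth inhibition was determined against vehicle-treated cultures.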

[8] = NCI Yeast Anticancer Drug Screen. Data for the rad50EPP+ strain (AID 151);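 further: 0% = growth of vehicle-treated control cultures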; settings: S. cerevisiae rad50 mutant strain, stronger effect = higher value
Method in brief: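 Read-out is yeast growth inhibition relative to vehicle; cells used were the rad50EPP+ strain.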

[9] = NCI Yeast Anticancer Drug Screen. Data for the mgt1 strain (AID 153); settings: S. cerevisiae mgt1 mutant growth inhibition, stronger effect = higher value
Method in brief: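 Measured: inhibition of mgt1 yeast growth by compound, normalized to vehicle-treated cultures.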

[10] = NCI Yeast Anticancer Drug Screen. Data for the rad50 strain (AID 155);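 further: 0% = growth of vehicle-only cultures of the same strain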; settings: S. cerevisiae rad50 strain growth inhibition, stronger effect = higher value
Method in brief: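 Relative growth inhibition (compound vs vehicle) was measured in yeast with a defined repair-gene alteration.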

[11] = NCI Yeast Anticancer Drug Screen. Data for the mec2-1 strain (AID 157); settings: S. cerevisiae mec2-1 strain, stronger effect = higher value
Method in brief: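 Using mec2-1 yeast: add compound, measure growth, express inhibition versus vehicle-treated cultures.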

[12] = NCI Yeast Anticancer Drug Screen. Data for the rad14 strain (AID 159);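 further: 0% = growth of vehicle-treated control cultures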; settings: S. cerevisiae rad14 strain growth inhibition, stronger effect = higher value
Method in brief: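 Screen for anticancer potential: a yeast strain altered in DNA damage repair is grown with compound, and reduced growth is quantified against vehicle controls.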

[13] = NCI Yeast Anticancer Drug Screen. Data for the sgs1 mgt1 strain (AID 161);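 further: 0% = growth of cultures given vehicle only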; settings: S. cerevisiae sgs1 mgt1 strain, stronger effect = higher value
Method in brief: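 Yeast cells carrying a defined DNA-repair defect were exposed to test compounds. Growth inhibition was measured relative to vehicle-treated controls.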

[14] = NCI Yeast Anticancer Drug Screen. Data for the CLN2oe strain (AID 163);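 further: 0% = growth of vehicle-only control cultures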; settings: S. cerevisiae CLN2oe strain, stronger effect = higher value
Method in brief: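 Whole-cell yeast growth assay. A strain engineered for altered cell-cycle control received compound, and inhibition relative to vehicle-treated cultures was recorded.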

[15] = NCI Yeast Anticancer Drug Screen. Data for the cln2 rad14 strain (AID 165);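 further: 0% = growth equal to vehicle treated cultures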; settings: S. cerevisiae cln2 rad14 strain, stronger effect = higher value
Method in brief: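 Yeast strain cln2 rad14, bearing defects in cell cycle control and DNA repair, serves as the test system; values reflect growth inhibition compared with vehicle.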

[16] = NCI Yeast Anticancer Drug Screen. Data for the bub3 strain (AID 167); settings: S. cerevisiae bub3 mutant strain, stronger effect = higher value
Method in brief: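 Screening used yeast with an engineered genetic alteration affecting cell cycle control. Compound-exposed cultures were compared with vehicle cultures, and reduced growth was taken as inhibition.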

[17] = at 5.0 µM (retest, dose inferred, filed as 0.5)
[18] = at 50.0 µM (retest, dose inferred, filed as 5.0)

Measured: growth inhibition

CCC(/C=C/c1ccccc1)=N\Nc1ccc(Cl)c(Cl)c1
active: [1]; at 100.0 µM 95% | [2]; at 100.0 µM 94% | [3]; at 100.0 µM 95% | [4]; [18] 93% | [4]; at 50.0 µM 91.3% | [5]; at 100.0 µM 95%
inactive: [1]; at 1.2 µM -2% | [1]; at 3.7 µM -5% | [1]; at 11.0 µM 7% | [1]; at 33.0 µM 22% | [2]; at 1.2 µM -4% | [2]; at 3.7 µM -2% | [2]; at 11.0 µM 0% | [2]; at 33.0 µM 39% | [3]; at 1.2 µM -3% | [3]; at 3.7 µM -17% | [3]; at 11.0 µM 17% | [3]; at 33.0 µM 67% | [4]; [17] 9% | [5]; at 1.2 µM 6% | [5]; at 3.7 µM 16% | [5]; at 11.0 µM 8% | [5]; at 33.0 µM 43%

COc1ccc(/C=C2\SC(=S)N(/C=C3\C(=O)N(c4ccccc4)N=C3C)C2=O)cc1OC
active: [6]; at 100.0 µM 77% | [7]; at 100.0 µM 76% | [9]; at 33.0 µM 79% | [9]; at 100.0 µM 89% | [10]; at 100.0 µM 71% | [11]; at 50.0 µM 73.2% | [11]; at 100.0 µM 80% | [12]; at 100.0 µM 74% | [13]; [18] 83% | [13]; at 50.0 µM 79.2% | [14]; at 100.0 µM 71% | [1]; at 33.0 µM 82% | [1]; at 100.0 µM 89% | [2]; at 33.0 µM 81% | [2]; at 100.0 µM 88% | [3]; at 33.0 µM 86% | [3]; at 100.0 µM 90% | [4]; at 50.0 µM 76.2% | [5]; at 100.0 µM 74%
inactive: [6]; at 1.2 µM 3% | [6]; at 3.7 µM 8% | [6]; at 11.0 µM 25% | [6]; at 33.0 µM 64% | [7]; at 1.2 µM 3% | [7]; at 3.7 µM 5% | [7]; at 11.0 µM 11% | [7]; at 33.0 µM 48% | [8]; at 1.2 µM -1% | [8]; at 3.7 µM 6% | [8]; at 11.0 µM 24% | [8]; at 33.0 µM 55% | [8]; at 100.0 µM 58% | [9]; at 1.2 µM 1% | [9]; at 3.7 µM 3% | [9]; at 11.0 µM 27% | [10]; at 1.2 µM -5% | [10]; at 3.7 µM -10% | [10]; [17] 5% | [10]; at 11.0 µM 9% | [10]; at 33.0 µM 61% | [10]; [18] 51% | [10]; at 50.0 µM 63.4% | [11]; at 1.2 µM 3% | [11]; at 3.7 µM 4% | [11]; [17] -7% | [11]; at 11.0 µM 18% | [11]; at 33.0 µM 65% | [11]; [18] 52% | [12]; at 1.2 µM 3% | [12]; at 3.7 µM 4% | [12]; at 11.0 µM 26% | [12]; at 33.0 µM 66% | [13]; [17] -4% | [14]; at 1.2 µM -18% | [14]; at 3.7 µM -9% | [14]; at 11.0 µM 3% | [14]; at 33.0 µM 58% | [15]; [17] -5% | [15]; [18] 61% | [15]; at 50.0 µM 50.8% | [16]; at 1.2 µM -2% | [16]; at 3.7 µM 0% | [16]; [17] 5% | [16]; at 11.0 µM 11% | [16]; at 33.0 µM 42% | [16]; [18] 17% | [16]; at 50.0 µM 67.6% | [16]; at 100.0 µM 65% | [1]; at 1.2 µM -2% | [1]; at 3.7 µM 2% | [1]; at 11.0 µM 26% | [2]; at 1.2 µM 0% | [2]; at 3.7 µM 3% | [2]; at 11.0 µM 25% | [3]; at 1.2 µM 4% | [3]; at 3.7 µM 15% | [3]; at 11.0 µM 42% | [4]; [17] 7% | [4]; [18] 67% | [5]; at 1.2 µM 5% | [5]; at 3.7 µM 17% | [5]; at 11.0 µM 37% | [5]; at 33.0 µM 68%

C=CC(C)(C)N1C(=O)C(C(C)=O)=C(O)C1Cc1c[nH]c2ccccc12 (centres undefined)
active: [6]; at 100.0 µM 87% | [7]; at 100.0 µM 71% | [9]; at 100.0 µM 95% | [10]; at 100.0 µM 78% | [11]; at 100.0 µM 88% | [12]; at 100.0 µM 95% | [13]; [18] 73% | [14]; at 100.0 µM 83% | [16]; at 100.0 µM 84% | [1]; at 100.0 µM 92% | [3]; at 100.0 µM 90% | [4]; [18] 86%
inactive: [6]; at 1.2 µM -1% | [6]; at 3.7 µM -4% | [6]; at 11.0 µM -2% | [6]; at 33.0 µM 19% | [7]; at 1.2 µM 1% | [7]; at 3.7 µM 5% | [7]; at 11.0 µM 3% | [7]; at 33.0 µM 20% | [8]; at 1.2 µM -1% | [8]; at 3.7 µM 1% | [8]; at 11.0 µM -4% | [8]; at 33.0 µM -9% | [8]; at 100.0 µM -15% | [9]; at 1.2 µM -2% | [9]; at 3.7 µM -4% | [9]; at 11.0 µM -1% | [9]; at 33.0 µM 16% | [10]; at 1.2 µM -2% | [10]; at 3.7 µM -2% | [10]; [17] 0% | [10]; at 11.0 µM -2% | [10]; at 33.0 µM 10% | [10]; [18] 48% | [10]; at 50.0 µM 28.6% | [11]; at 1.2 µM 0% | [11]; at 3.7 µM 1% | [11]; [17] -18% | [11]; at 11.0 µM 7% | [11]; at 33.0 µM 21% | [11]; [18] -8% | [11]; at 50.0 µM 58.7% | [12]; at 1.2 µM -3% | [12]; at 3.7 µM -3% | [12]; at 11.0 µM -1% | [12]; at 33.0 µM 21% | [13]; [17] 18% | [13]; at 50.0 µM 52.8% | [14]; at 1.2 µM -5% | [14]; at 3.7 µM -12% | [14]; at 11.0 µM -9% | [14]; at 33.0 µM 16% | [15]; [17] -4% | [15]; [18] 21% | [15]; at 50.0 µM 32.8% | [16]; at 1.2 µM -3% | [16]; at 3.7 µM -2% | [16]; [17] -11% | [16]; at 11.0 µM 0% | [16]; at 33.0 µM 15% | [16]; [18] 55% | [16]; at 50.0 µM 46.8% | [1]; at 1.2 µM -1% | [1]; at 3.7 µM -1% | [1]; at 11.0 µM -1% | [1]; at 33.0 µM 16% | [2]; at 1.2 µM -6% | [2]; at 3.7 µM 0% | [2]; at 11.0 µM 0% | [2]; at 33.0 µM 14% | [2]; at 100.0 µM 66% | [3]; at 1.2 µM 0% | [3]; at 3.7 µM 0% | [3]; at 11.0 µM 2% | [3]; at 33.0 µM 17% | [4]; [17] 55% | [4]; at 50.0 µM 68.5% | [5]; at 1.2 µM 0% | [5]; at 3.7 µM -3% | [5]; at 11.0 µM -1% | [5]; at 33.0 µM 9% | [5]; at 100.0 µM 66%
